# Data published in ChEMBL document CHEMBL4513216, “Probing the Open Global Health Chemical Diversity Library for Multistage-Active Starting Points for Next-Generation Antimalarials” (ACS Infect Dis, 2020).
# About 8,600 (12%) of roughly 69,000 compounds showed an effect of 50% or more. The entries come from a sample that favours strong results as a whole.
# Test system: Plasmodium berghei
# Test: Screen against P. berghei liver stage (PbLuc), transformed with Luciferase, at 10uM
# Type: functional, HepG2
# Conditions: tested at 10 uM
row,Structure (SMILES),INHIBITION
1,CCc1csc(C2CCCN(C(=O)c3cc(C4CC4)[nH]n3)C2)n1 (stereo unspecified),27.8%
2,Cn1nnnc1SCC(=O)N1CCN(C(=O)C2CC2c2cccs2)CC1 (stereo unspecified),-40.4%
3,Cc1ccc(S(=O)(=O)N2CCC(N3CCCCC3)CC2)cc1C,45.4%
4,COCC(=O)N1CCO[C@H]2[C@H](OC)CC[C@@H]21,50%
5,CCN1CCC12CCN(C(=O)c1ccsc1)C2 (stereo unspecified),-30%
6,COc1ncccc1-c1cc(C(N)=O)ccn1,52.2%
7,CS(=O)(=O)N1CCOCC2(CCN(C(=O)c3cccnc3)CC2)C1,18.5%
8,CN(C)CCN1C(=O)CCC12CCCN(C(=O)c1cccnc1)CC2 (stereo unspecified),-38.1%
9,CC(O)CN(C(=O)NC1CCN(CC2CCCCC2)CC1)C(C)C (stereo unspecified),21.2%
10,COCc1cnc2n1CCN(C1CCC1)C2C (stereo unspecified),42.6%
11,COc1cc(C(=O)N2CC3(CCNCC3)c3cc(Cl)ccc32)ccn1,-17.1%
12,COCCN1CCOCC12CCN(C(=O)c1ccncc1)CC2,47.4%
13,CNc1ccnc(NCC(=O)Nc2cc(C)ccc2OC)n1,53%
14,CSc1ccccc1C(=O)N(C)Cc1nncn1C(C)C,37.4%
15,CCn1c(C)cc(C(=O)N2CCCC(C(=O)c3nccn3C)C2)c1C (stereo unspecified),-1.09%
16,O=C1COC2(CCN(Cc3cccnc3)CC2)CN1c1ccccc1,48.4%
17,COC(=O)COc1nc(C(C)C)no1,7.25%
18,CN(C)S(=O)(=O)N1CC[C@]2(C[C@H](OCc3ccccn3)CO2)C1,57.1%
19,Cn1cnc2c1CCN(Cc1csc(C3CCCCC3)n1)C2,33.3%
20,CCCc1cc(NC2CCc3nc(C)nn3C2)n2ncnc2n1 (stereo unspecified),-2.23%
21,CN1CCN(S(=O)(=O)c2cccc(F)c2)c2ccccc21,46.6%
22,COc1ccc(OC)c(CNCc2c(C(C)C)nn(C)c2N(C)C)c1,30.08%

row,Structure (SMILES),INHIBITION
1,Cc1c(C(=O)N2CCC3(CCC(=O)N(CCN(C)C)C3)CC2)ccn1C,34%
2,COC[C@@]12CC[C@@H](N3CCOCC3)C[C@H]1CCN(c1ccc(Cl)cn1)C2,16.7%
3,CN(C)C[C@]12COC[C@H]1CN(C(=O)CCc1ccccc1)C2,6.66%
4,O=C(O)c1ccn(-c2ccccc2NC(=O)c2ccccc2Cl)n1,4.1%
5,c1csc(CN2CCCn3cnc(COCC4CC4)c3C2)c1,-1.55%
6,O=C(Cn1c(=O)oc2ccccc21)NCC1(O)CCc2ccccc21 (stereo unspecified),-27.3%
7,Cc1cccc(CN2C[C@@H]3COC[C@]3(CNC(=O)C3CCC3)C2)c1,65.7%
8,CCc1nnsc1C(=O)N1CCCN(Cc2ccc(F)cc2)CC1,-0.219%
9,CC(C)n1ccnc1C1CCN(c2nccc(C(F)(F)F)n2)CC1,11.5%
10,CCOc1ccc(CN(C)C(=O)c2nc(N3CCCC3)ncc2Cl)cc1,24.8%
11,Cc1cnc(N2CCC3(CC2)CC3CN(C)Cc2cccnc2)nc1 (stereo unspecified),71.6%
12,CN(C)c1ccc(CNC(=O)Nc2ccc(S(=O)(=O)C(F)F)cc2)cc1,-3.99%
13,CCN(C)c1ncnc2c1CCN(C(=O)N(C)C)CC2,-64.7%
14,CC(C)(C)c1cnc(CN2CCN(c3ncccn3)CC2)o1,24.3%
15,COc1ncccc1CN1Cc2nnn(C)c2C(COCC2CC2)C1 (stereo unspecified),28.4%
16,COc1cccc(OC)c1-c1ccnc2cc(CC(=O)NC3CC3)nn12,39.7%
17,CN1CCN(Cc2noc(CC3CCc4ccccc43)n2)CC1 (stereo unspecified),42.1%
18,O=C(COc1ccc(F)cc1)N1CCO[C@H]2[C@@H](OCC3CC3)CC[C@@H]21,59.3%
19,O=C(CN1CC(n2cccn2)C1)NCCc1ccc(F)cc1,-19.4%
20,Cc1nn(C)c(C)c1NC(=O)CN1CCOC(Cn2cccn2)C1 (stereo unspecified),47.1%
21,COCCN1C(=O)[C@@H]2CC[C@H]1CN(S(=O)(=O)c1ccc(C#N)cc1)C2,39.1%
22,O=C(c1ccncc1)N1CCC2(CC1)CC(Oc1cccnc1)CO2 (stereo unspecified),35.8%

row,Structure (SMILES),INHIBITION
1,Cc1cc(NCCCOC(C)C)c2nncn2n1,13.4%
2,FC(F)(F)COc1ccc(CSCc2ccon2)cn1,24%
3,Cc1noc(C)c1CN1CC[C@H](OCC2CC2)[C@@H](Cc2ccccc2)C1,53.2%
4,CNC(=O)CC1CCN(Cc2nc(-c3cccc(Cl)c3)oc2C)CC1,13.5%
5,CCn1cc(NC(=O)C(C)n2ncc(Cl)c2C)c(C(=O)OC)n1 (stereo unspecified),6.83%
6,CS(=O)(=O)N1C[C@H]2CC[C@@H](C1)N(Cc1cscn1)C2=O,13.5%
7,COCC(=O)N1CCC(c2nccnc2Oc2cccnc2C)CC1,50.4%
8,Cn1ncc2c1CCCC2NCc1cccc(F)c1 (stereo unspecified),4.71%
9,CN1CCN(C2CCN(CCOc3cccc(Cl)c3)CC2)C1=O,51.1%
10,CN(C)C(=O)N1CCC2(CC1)C(=O)N(CC1CCOC1)c1ccccc12 (stereo unspecified),7.5%
11,COCC(=O)NC(C)Cc1cccc(Br)c1 (stereo unspecified),14.7%
12,CC(=O)c1ccc(-c2cnn(CC(=O)Nc3cc(C)nn3C)c2)nc1,28.7%
13,CCOCCCC(=O)NCc1ccc(N2CCCCC2)cc1,42.7%
14,Cc1cnn(CC2CCCCN2Cc2cnc(C)s2)c1 (stereo unspecified),-7.05%
15,CC1(c2[nH]ncc2C(N)=O)CCN(c2ncccn2)CC1,26.3%
16,O=C(NCc1cccnc1)Nc1cc(C(F)(F)F)c[nH]c1=O,-5.77%
17,C[C@]1(O)CN(Cc2ncc[nH]2)CC[C@@H]1Oc1cccc(F)c1,61.9%
18,CCN(CC)C(CNS(=O)(=O)c1ccc(C(=O)NC)cc1)c1ccco1 (stereo unspecified),12.6%
19,CC(C)CC(=O)N1CCCCC(NC(=O)CCc2cccnc2)C1 (stereo unspecified),34.4%
20,CC(C)C(NC(=O)NCCNc1ncccn1)c1cccs1 (stereo unspecified),-6.44%
21,CC(C)c1nnc2n1CCN(C(=O)c1cccc(S(C)(=O)=O)c1)C2,45.7%
22,Cc1csc(CN2C[C@@H]3CN(S(C)(=O)=O)CCO[C@@H]3C2)n1,33.1%
